Among the data in PubChem BioAssay AID2314 (National Center for Advancing Translational Sciences (NCATS), 2010) are max response values, retold here.

Values joined by “and” are separate entries in the source; they are usually repeats but may differ in a detail not shown here. Equal values may be shown once. The campaign covered roughly 300,000 compounds. About 37,000 (12%) were called active. No stated cut-off is given here; in the data, active means max response mostly above about 13% (no sharp cut-off); inactive means mostly below about 14%. Many of the other results were omitted from the sample, so actives are more common in it than they were. Some structures have more than one record in an assay (separate samples or runs), and their calls can disagree.

The assay is described as follows: Cycloheximide Counterscreen for Small Molecule Inhibitors of Shiga Toxin. Further: read at 38.3 µM for the half of the compounds with a filed dose; 0% is about no effect. The conditions noted are these: cell reporter, cycloheximide protein synthesis inhibition counterscreen; stronger effect = higher value. For orientation: Counterscreens check selectivity or assay interference.
As for `CCOCCn1c(-c2ccccc2)nc2ccccc21`, the max response was -1.28% (inactive).

With `Cc1nn2c(=O)cc(COC(=O)c3ccc(NC(=O)C(C)(C)C)cc3)nc2s1`, the max response was -6.18% (inactive).

Consider `CCOC(=O)C1CCN(C(=O)Nc2ccc(Cl)cc2)CC1`, for which the max response is 12.6% (inactive).

Turning to `CC(=O)Nc1ccc(S(=O)(=O)NCC(=O)OCc2cc(=O)oc3ccc4ccccc4c23)cc1`, the max response is -2.56% (inactive).

For `O=C(CNC(=O)C(c1ccccc1)c1ccccc1)N/N=C\c1ccc2c(c1)OCO2`, the max response was 35.9% (active).

Turning to `O=C(NCCc1c[nH]c2ccccc12)c1cc2ccccc2oc1=O`, the max response was 52.8% (active).

For `O=C(NN1C(=O)C2C3C=CC(C4CC34)C2C1=O)c1ccc(Cl)cc1` (stereo not drawn), the max response is 3.35% (inactive).

For `CCOc1ccccc1Nc1ccc2nonc2c1[N+](=O)[O-]`, the max response was -3.05% (inactive).

For the compound `COc1ccc(CC(=O)NC2CCSc3ccccc32)cc1OC` (stereo not drawn), the max response is 2.51% (inactive).

For `CCN(CC(=O)NC(=O)NCc1ccccc1)Cc1nc2ccccc2c(=O)[nH]1`, the max response is -2.64% (inactive).

Turning to `Cc1ccc(-c2noc(CSc3nnc(-c4cccs4)n3C)n2)cc1`, the max response was 5.33% (inactive).

`CCN1C(=NCC(C)C)N[C@@H](CCc2ccccc2)[C@H](C(=O)NCC(C)C)[C@H]1C`: the max response was 0.929% (inactive) and -2.38% (inactive).

On to `CC1CN(C(=O)CCC(=O)NCCCN2CCC(Cc3ccccc3)CC2)c2cc(Cl)ccc2O1` (stereo not drawn), for which the max response is -3.45% (inactive).

Turning to `COc1ccccc1OCc1ccc(C(=O)N2CCN(C)CC2)o1`, the max response was 1.3% (inactive).

On to `Cc1nc(/N=C(\N)NC(=O)NC2CCCCC2)nc2ccccc12`, for which the max response is 8.1% (inactive).

With `CC(C)c1nc2sc3c(c2c(=O)n1N)CC(C)(C)OC3`, the max response was 11.6% (inactive).

Regarding `COC(=O)C1(C)NC(c2ccc(C)cc2)C2C(=O)N(c3ccc(F)cc3)C(=O)C21` (stereo not drawn), the max response is 1.36% (inactive).

Turning to `Cc1ccccc1C(=O)N1CCC(C(=O)Oc2ccc(C#N)cc2)CC1`, the max response is -2.38% (inactive).

For `CC(C)c1ccc(NC2CCCN(C(=O)c3ccncc3)C2)cc1` (stereo not drawn), the max response was -4.01% (inactive).

On to `COc1cccc2sc(N(CCCN(C)C)C(=O)C(c3ccccc3)c3ccccc3)nc12`, for which the max response was -11.2% (inactive).

Consider `O=C1Nc2cc(C(=O)N3CCC(N4CCCCC4)CC3)ccc2S/C1=C\c1ccccc1`, for which the max response is -5.33% (inactive).

In the case of `CC(C)(C)[C@H]1C=C(C(=O)NCc2ccccc2)O[C@@H](OCc2ccc(CO)cc2)C1`, the max response was -1.33% (inactive).

On to `Cc1ccc(S(=O)(=O)c2c(COC(=O)c3cccc(Cl)c3)c(-c3ccccc3)nn2C)cc1`, for which the max response was -6.17% (inactive).

`CC(NC(=O)Nc1ccccc1)c1ccccc1` (stereo not drawn): the max response was 14.1% (inactive).

Turning to `CC(=O)Nc1cccc(OCC(=O)/C=C2\N(C)c3ccccc3C2(C)C)c1`, the max response is 17% (inactive).

For `Nc1ccc(N=Nc2ccccc2Cl)c(N)n1`, the max response was 25.9% (active).

Regarding `Cc1nc(-c2ccccc2)sc1-c1nnc(C2CC2)o1`, the max response was 38.7% (active).

Turning to `COc1ccc(-c2onc(C)c2-c2ccc3c(c2)OCCO3)c(O)c1`, the max response is -1.9% (inactive).

Consider `CC(=O)Nc1ccc(S(=O)(=O)N2N=NC3C2C2CC4C3(CN(C(=O)OC(C)(C)C)S4(=O)=O)O2)cc1` (stereo not drawn), for which the max response is 3.73% (inactive).

Regarding `C/C(=N\Nc1nc(Nc2ccccc2)nc(N2CCOCC2)n1)c1cccs1`, the max response was 14.5% (inactive).

In the case of `O=C(Cn1c[n+](CC(=O)c2ccc([N+](=O)[O-])cc2)cn1)c1ccc([N+](=O)[O-])cc1`, the max response is 1.46% (inactive) and 22.2% (active).

As to `CCc1ccc(NC2Nc3cc(C)nn3S2)cc1` (stereo not drawn), the max response was 49.2% (active).

In the case of `CC(=O)NC(Cc1c[nH]c2ccccc12)C(=O)NCCc1ccccc1` (stereo not drawn), the max response is -4.02% (inactive).

As for `COc1ccc(C(=O)COC(=O)COc2ccc(C)c(C)c2)cc1`, the max response was -1.99% (inactive).

As to `Cc1cc(-c2nc(C)c(-c3nnc(SCC(=O)Nc4ccccc4)n3C)s2)no1`, the max response was -3.06% (inactive).

On to `CC1(C)CC(=O)C2=C(C1)Nc1cc(C(=O)c3ccccc3)ccc1NC2c1ccccn1` (stereo not drawn), for which the max response was 5.93% (inactive).

`O=C(COc1ccccc1)Nc1ccc(C(=O)N2CCCC2)cc1`: the max response is 37.5% (inactive).

As to `O=C1NC(c2ccncc2)Nc2sc3c(c21)CCCC3` (stereo not drawn), the max response was 26.5% (active).

As to `COc1ccc(-c2nnc3ccc(SCc4ccccc4)nn23)cc1`, the max response is -1.33% (inactive).

As for `CCOC(=O)C1CCN(Cc2c(C(=O)N3CCOCC3)nc3c(C)cccn23)CC1`, the max response was -0.834% (inactive).

`CC1(c2ccc(Cl)cc2)NC(=O)N(CC(=O)c2ccc3c(c2)OCO3)C1=O` (stereo not drawn): the max response is 14.2% (inactive).

For the compound `CCC(C)NC(=O)C1c2ccccc2C(=O)N1Cc1ccccc1` (stereo not drawn), the max response was 7.68% (inactive).

Turning to `Cn1nc([N+](=O)[O-])nc1Sc1ccc(C(C)(C)C)cc1`, the max response was -3.02% (inactive).

As for `Cc1ccccc1C(=O)Nc1ccccc1NC(=O)c1ccccc1C`, the max response was -4.55% (inactive).

For the compound `CCOC(=O)c1c(-c2ccccc2)oc2ccc(OCC(N)=O)cc12`, the max response was -1.21% (inactive).

Take `O=[N+]([O-])c1ccc(O)c(/C=N/Nc2ccccc2[N+](=O)[O-])c1`: the max response was 15.6% (active).

With `O=C(NCc1ccco1)c1cc2sccc2n1Cc1ccc(F)cc1`, the max response was 45.3% (active).

As for `Cc1ccc(-c2nc3ccccc3[nH]c2=O)cc1`, the max response was 24.9% (active).

In the case of `Cc1ccc2oc(C(=O)N3CCN(C)C[C@@H]3C(C)C)c(C)c2c1`, the max response is 22.3% (active).

Take `O=C(NCCc1c[nH]c2ccccc12)c1cccc(Br)c1`: the max response is 27.9% (active).

Turning to `CCc1ccc2nc(N(CCCN(C)C)C(=O)c3ccc4c(c3)OCCO4)sc2c1`, the max response was 1.67% (inactive).

`O=c1c2cc([N+](=O)[O-])ccc2nc2n1CCC2`: the max response was -3.29% (inactive).

Regarding `Cc1ccc(-c2cn3cc(C)ccc3n2)cc1`, the max response is -15.5% (inactive).

As to `O=C(Nc1ccc(-n2cccn2)cc1)C1CCN(Cc2ccsc2)CC1`, the max response was 1.46% (inactive).

As for `Cc1ccc(Cl)cc1NC(=O)C1CCN(S(C)(=O)=O)CC1`, the max response is 8.41% (inactive).

As for `C/C(=N\NC(=O)c1cccc([N+](=O)[O-])c1)c1cccnc1`, the max response is 11.9% (inactive).

Turning to `CCCn1c(C(O)c2ccc(OCC)cc2)nc2ccccc21` (stereo not drawn), the max response was -3.7% (inactive).

Regarding `Cc1cc(OCCCN2CCN(Cc3ccccc3)CC2)ccc1[N+](=O)[O-]`, the max response was 2.14% (inactive).

With `COC(=O)c1ccccc1Sc1c(/C=N/OCc2ccc(Cl)cc2)c(C(F)(F)F)nn1C`, the max response is 3.42% (inactive).

Turning to `COc1ccc(/C=N/Nc2nc3ccccc3o2)cc1OC`, the max response is 32.2% (active).

Consider `COc1ccc(C(=O)NCC(=O)N/N=C/c2ccc([N+](=O)[O-])o2)cc1OC`, for which the max response is 8.64% (inactive).

For the compound `CC(=NCc1ccc2c(c1)OCO2)c1c(O)[nH]c(=O)[nH]c1=O`, the max response was -1.94% (inactive).

Regarding `CC(C)(C)NC(=O)CSC(=Nc1ccccc1F)NC#N`, the max response is 27.7% (active).

Turning to `CC(=O)c1cccc(NC(=S)N2CCN(S(C)(=O)=O)CC2)c1`, the max response is 3.24% (inactive).

In the case of `O=C(CCc1ccccc1F)N1CCN(c2ccccc2)CC1`, the max response is 0.391% (inactive).

Take `CN(C)/C=C(/C(=O)c1ccccc1)S(=O)(=O)c1ccc(Cl)cc1`: the max response was 9.87% (inactive).

`Cc1cccc(C(=O)OC(C)CN2CCN(C)CC2)c1` (stereo not drawn): the max response is 41.3% (active).

`COc1ccc(/C=C(\C#N)C(=O)ONC2=NCCCCC2)cc1`: the max response was 9.41% (inactive).

`O=C(O)c1ccccc1-c1ccccc1C(=O)Nc1cccc2ccccc12`: the max response was -3.02% (inactive).

For the compound `CCOc1cc2[nH]c(=O)n(Cc3ccc(C(=O)NCCCN4CCCC4=O)cc3)c(=O)c2cc1OCC`, the max response is 3.4% (inactive).

With `Cc1ccc(S(=O)(=O)NNC(=O)/C=C/c2cccc(F)c2)cc1`, the max response was -1.72% (inactive).

With `O=C(c1c(F)cccc1F)N1CCN(c2ncc(Br)cn2)CC1`, the max response is -1.54% (inactive).

Turning to `Oc1cccc2ccc(/C=C/c3ccc(Br)s3)nc12`, the max response is 56.7% (active).

Turning to `Fc1ccc(-c2ccc(NCCN3CCOCC3)nn2)cc1`, the max response was 34.4% (active).

As for `O=C(Nc1ccccc1Cl)/C(Cl)=C(\Cl)S(=O)c1ccccc1` (stereo not drawn), the max response is 14.2% (inactive).

Turning to `CC(C)(COC(=O)Nc1ccccc1)COC(=O)Nc1ccccc1`, the max response is 19% (active).

Take `Cc1nn(-c2ccccc2)c(CC(C)(C)C(=O)O)c1C(=O)O`: the max response was -4% (inactive).

Turning to `Cc1ccc(C)n1NC(=O)c1ccc([N+](=O)[O-])cc1`, the max response is -0.957% (inactive).

Take `CCOc1ccc(-c2ccc(SCC(=O)N3CCOCC3)nn2)cc1`: the max response is 23.3% (inactive).

With `C=CCn1c(=S)sc2c(=O)[nH]c(C)nc21`, the max response was 6.52% (inactive).

As to `CC(C)N(C(=O)CSc1nc(COc2ccccc2)nc2ccccc12)C(C)C`, the max response was 9.79% (inactive).

As for `CCCc1nc2scc(-c3ccc(C)cc3)c2c(=O)n1N`, the max response is 25.8% (inactive).

As for `Cc1noc(/C=C/c2ccco2)c1S(=O)(=O)N1CCC(C(=O)Nc2ccc(Cl)cn2)CC1`, the max response was 14.7% (inactive).

As for `COc1ccc(CCNC(=O)CSCc2ccc(Br)cc2)cc1OC`, the max response was 1.16% (inactive).

Turning to `CCOc1ccc(OCCSc2nc3ccccc3n2CC(=O)O)cc1`, the max response was -2.45% (inactive).

On to `C=CCc1ccccc1OCC(O)CN1CCN(CCO)CC1` (stereo not drawn), for which the max response was -1.25% (inactive).

Consider `O=C(COC(=O)c1n[nH]c2ccccc12)NCc1ccccc1`, for which the max response was 7.3% (inactive).

Turning to `O=C1c2ccccc2C(=O)N1c1cccc2ccccc12`, the max response was -0.411% (inactive).

`COc1ccc(C2/C=C\CN(CC(C)C)CC(=O)N2Cc2ccc(F)cc2)cc1` (stereo not drawn): the max response is -4.65% (inactive) and -3.5% (inactive).

With `Cc1cc(C)c(NC(=O)CS(=O)CC(=O)Nc2cccnc2)c(C)c1` (stereo not drawn), the max response is 3.39% (inactive).

With `N#C/C(C(=S)Nc1ccccc1)=C1/NN=C(N2CCOCC2)N1c1ccccc1`, the max response was 0.28% (inactive).

Take `CC1CCCCN1CCCNc1ccc(C(CC(N)=O)NC(=O)c2ccccc2)cc1[N+](=O)[O-]` (stereo not drawn): the max response is -1.02% (inactive).

Regarding `CC(C)(C)NC(=O)NC(=O)COC(=O)Cc1ccc(Cl)cc1Cl`, the max response was 2.66% (inactive).
